Test [1] has as its target Mitogen-activated protein kinase 10 (Mus musculus) (UniProt Q61831). The test is described as follows: JNK3 AlphaScreen Assay (AID 530; active means well fitted curve in either direction with a large enough effect, not every such curve was filed as active;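 further: kinase came from lysate of stimulated human HepG2 cells; signal reports phosphorylation of biotinylated GST-cJun 1-79 at Ser73 with 10 µM ATP; series mostly up to about 57 µM; on the % scale 0 is the no-effect control and ±100 the full control effect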). Summed up: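 Inhibitors reduce antibody binding to phosphorylated biotin-cJun, lowering AlphaScreen luminescence. Lysates from HepG2 cells pre-activated by IL-1beta plus TNF-alpha supplied JNK3; compounds were titrated.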
Background: Alpha assays give light when donor and acceptor beads are brought close together.

Test [2] deals with Cytochrome P450 3A4 (Homo sapiens) (UniProt P08684). Briefly: qHTS Assay for Inhibitors and Substrates of Cytochrome P450 3A4 (AID 884). Further: nearly all actives have a fitted effect of over 50% in size. Further: potency means the concentration at half of the fitted maximal effect. In a few lines:
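20 nM human CYP3A4 with 25 uM Luciferin-PPXE (at KM) in 200 mM KPO4, preincubated 10 min with compound; NADPH regeneration started a 60 min RT reaction. Luciferin detected by luminescence, normalized to 57 uM ketoconazole as full inhibition.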
On the technique in general: In qHTS, concentration-response curves come from the screen itself.

A short description of test [3]: Confirmation and Secondary Assay for Modulators of Hemoglobin Beta Chain Splicing at IVS2 654 locus (AID 910).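 Further: per-well total GFP intensity by laser scanning cytometry after 2-day treatment; % of control where 0% means no effect.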 Summed up: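 HeLa cells stably carrying EGFP interrupted by mutant beta-globin IVS2-654 intron (CMV-driven) were treated with compound for 2 days at 37C; corrected splicing was scored as total peak GFP intensity per well (488 nm excitation, 500-520 nm emission).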

The nature of test [4]: Confirmation and Secondary Assay for Modulators of Hemoglobin Beta Chain Splicing at IVS2 705 locus (AID 930).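 Further: HeLa cells stably expressing the EGFP-705 splicing reporter; GFP fluorescence per well restored by corrected splicing of the IVS2-705 intron in EGFP; series mostly up to about 46 µM; % of control where 0% means no effect.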 Summed up: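 Splice-correction reporter: EGFP cDNA split by beta-globin intron 2 bearing the 705 mutation, stably in HeLa. Compound incubation 2 days, 37C; fluorescent objects 5-250 µm summed per well.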
Test [5] deals with Ubiquitin carboxyl-terminal hydrolase 1 (Homo sapiens) (UniProt O94782). The test is described as follows: Inhibitors of USP1/UAF1: Pilot qHTS (AID 504865). Further: nearly all actives have a fitted effect of over 35% in size. Further: potency means the concentration at half of the fitted maximal effect. In a few lines:
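Kinetic fluorescence assay: 1nM USP1/UAF1, 15 min compound preincubation, then 150nM Ub-Rho; 480/540 nm.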

The target of test [6] is Cytochrome P450 3A4 (Homo sapiens) (UniProt P08684). Briefly: qHTS Assay for Activators of Cytochrome P450 3A4 (AID 885). Further: nearly all actives have a fitted effect of over 65% in size. In a few lines:
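Quantitative HTS format: compounds preincubated with 20nM human CYP3A4 and Luciferin-PPXE substrate at KM, reaction started by NADPH regeneration, stopped after 60 min, luciferase luminescence read 20 min later.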

The target of test [7] is DNA dC->dU-editing enzyme APOBEC-3G (Homo sapiens) (UniProt Q9HC16). Briefly: qHTS for inhibitors of Vif-A3G interactions: Validation (AID 588379). Further: 0% is about no effect. In a few lines: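 HeLa cells stably expressing Vif and A3G-eYFP, 700 cells/well, incubated overnight at 37 deg C, then exposed to compound overnight at 37 deg C. Inhibition of Vif-mediated degradation read as increased yellow fluorescence (Ex 488/Em 500-530) by laser-scanning cytometry.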
Sequence of DNA dC->dU-editing enzyme APOBEC-3G (Homo sapiens) (Q9HC16 whole entry, looked up): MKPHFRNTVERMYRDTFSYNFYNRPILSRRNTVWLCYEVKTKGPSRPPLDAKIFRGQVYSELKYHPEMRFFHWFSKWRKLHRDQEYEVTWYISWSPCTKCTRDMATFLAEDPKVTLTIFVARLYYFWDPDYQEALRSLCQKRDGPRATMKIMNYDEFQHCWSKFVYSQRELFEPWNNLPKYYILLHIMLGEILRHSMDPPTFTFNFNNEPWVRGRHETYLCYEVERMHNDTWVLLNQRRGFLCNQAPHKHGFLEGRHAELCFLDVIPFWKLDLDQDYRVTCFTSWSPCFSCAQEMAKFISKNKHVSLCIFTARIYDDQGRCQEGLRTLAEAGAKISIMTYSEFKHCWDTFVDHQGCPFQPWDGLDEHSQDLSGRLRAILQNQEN

The target in test [8] is Androgen receptor (Homo sapiens) (UniProt P10275). Briefly: qHTS assay for small molecule agonists of androgen receptor signaling (AID 588515; active means well fitted curve in the direction sought with a large enough effect in the signal ratio, with a control signal flat; the % refers to the signal ratio; further: on the % scale 0 is the no-effect control and ±100 the full control effect). As to conditions: AR-UAS-bla HEK293, beta-lactamase ratio, agonist 16 h; stronger effect = higher value. In a few lines: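 EC50 and efficacy came from Hill fits of titrations (up to 92 uM) normalized to 30 nM R1881 as 100% and DMSO as 0%. Compound exposure was 16 h at 37 C on AR-UAS-bla HEK293 cells, with a 405/460/530 nm CCF4 fluorescence read.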
Sequence of Androgen receptor (Homo sapiens) (P10275 whole entry, looked up): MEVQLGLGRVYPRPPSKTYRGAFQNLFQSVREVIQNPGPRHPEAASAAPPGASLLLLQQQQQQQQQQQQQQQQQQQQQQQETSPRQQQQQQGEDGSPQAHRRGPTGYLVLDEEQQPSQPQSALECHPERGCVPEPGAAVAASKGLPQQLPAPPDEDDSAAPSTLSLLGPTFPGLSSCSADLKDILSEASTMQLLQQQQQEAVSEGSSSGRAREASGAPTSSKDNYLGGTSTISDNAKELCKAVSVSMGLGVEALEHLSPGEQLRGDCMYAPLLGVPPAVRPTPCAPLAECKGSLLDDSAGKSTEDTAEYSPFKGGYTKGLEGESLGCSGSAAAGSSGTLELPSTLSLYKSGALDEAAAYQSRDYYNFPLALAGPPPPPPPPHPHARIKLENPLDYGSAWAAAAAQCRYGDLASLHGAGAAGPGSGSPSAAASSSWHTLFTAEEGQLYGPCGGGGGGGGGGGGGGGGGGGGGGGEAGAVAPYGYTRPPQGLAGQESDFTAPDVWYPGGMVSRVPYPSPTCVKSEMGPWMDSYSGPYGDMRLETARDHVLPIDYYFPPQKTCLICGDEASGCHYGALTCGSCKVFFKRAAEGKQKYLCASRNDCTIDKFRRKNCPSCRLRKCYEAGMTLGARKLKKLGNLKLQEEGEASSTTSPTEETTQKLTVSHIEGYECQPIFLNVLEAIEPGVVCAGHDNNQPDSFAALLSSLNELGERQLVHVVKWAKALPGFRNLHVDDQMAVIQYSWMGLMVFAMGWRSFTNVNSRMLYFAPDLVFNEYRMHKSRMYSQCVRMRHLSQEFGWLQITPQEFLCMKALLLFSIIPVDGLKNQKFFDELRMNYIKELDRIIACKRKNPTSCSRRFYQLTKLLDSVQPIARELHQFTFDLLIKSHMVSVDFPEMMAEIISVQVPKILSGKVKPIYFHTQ

The target is the same in test [9]. The test is described as follows: qHTS assay for small molecule antagonists of androgen receptor signaling (AID 588516; active means well fitted curve in the direction sought with a large enough effect in the signal ratio, with a control signal flat, not every such curve was filed as active; the % refers to the signal ratio; further: on the % scale 0 is the no-effect control and ±100 the full control effect). Summed up:
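Antagonist-mode qHTS: inhibition of R1881 (10 nM)-driven beta-lactamase expression in GripTite HEK 293 cells is measured after 16 h; values are Hill-derived IC50s normalized between R1881 and DMSO wells.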

In test [10] the target is Bile acid receptor (Homo sapiens) (UniProt Q96RI1). The test is described as follows: qHTS assay for small molecule antagonists of farnesoid X receptor signaling (AID 588526; calls by dose curve; further: on the % scale 0 is the no-effect control and ±100 the full control effect). In a few lines:
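Concentration-response titrations were fitted to the Hill equation for half-maximal inhibition and maximal response, with data normalised to 50 uM chenodeoxycholic acid and DMSO control wells. Cells: FXR-UAS-bla HEK293T, dialyzed FBS.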

The target is the same in test [11]. Briefly: qHTS assay for small molecule agonists of farnesoid X receptor signaling (AID 588527; calls by dose curve;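 further: series mostly up to about 77 µM; 0% = vehicle basal and 100% = reference agonist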). The following applies: HEK293T FXR-UAS-bla, beta-lactamase ratio, 16 h; activation: stronger effect = higher value. Summed up:
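Quantitative HTS used FXR-UAS-bla HEK293T cells with 16 h compound incubation at 37 C. EC50 values came from concentration-response curves normalized to chenodeoxycholic acid.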

For test [12], the target named is Glucocorticoid receptor (Homo sapiens) (UniProt P04150). Briefly: qHTS assay for small molecule agonists of glucocorticoid receptor signaling (AID 588532; active means well fitted curve in the direction sought with a large enough effect in the signal ratio, with a control signal flat; the % refers to the signal ratio;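 further: 100% = dexamethasone at 0.1 µM and 0% = DMSO only wells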). The following applies: HeLa MMTV-bla, beta-lactamase ratio, agonist, 18 h; activation: stronger effect = higher value, percent of dexamethasone control, DMSO zero. In a few lines:
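Titration series, up to 92 uM, applied to GRE-bla HeLa cells for 18 h at 37 C. Detection by CCF4 FRET substrate after 2 h at RT.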

The target is the same in test [13]. The test is described as follows: qHTS assay for small molecule antagonists of glucocorticoid receptor signaling (AID 588533; active means well fitted inhibition curve with a large enough effect in the signal ratio, with a control signal flat, not every such curve was filed as active; the % refers to the signal ratio). Summed up: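 Antagonist-mode qHTS: compound titrations added to GRE-bla HeLa cells, then dexamethasone 2 nM final; 18 h, 37 C. CCF4 FRET fluorescence normalized to dexamethasone and DMSO; IC50 from Hill fit.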
A short description of test [14]: qHTS assay for small molecule antagonists of peroxisome proliferator-activated receptor delta signaling (AID 588535; active means well fitted inhibition curve with a large enough effect in the signal ratio, with a control signal flat, not every such curve was filed as active; the % refers to the signal ratio;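 on max response: cells co-treated with a PPAR-delta agonist as stimulator during compound exposure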). As to conditions: HEK293T PPARd-UAS-bla, beta-lactamase FRET ratio, 18 h; 460 nm channel. In a few lines:
(§1)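 Reporter: UAS-bla under PPAR-delta response element, HEK293T host. Medium: 2% charcoal/dextran FBS. Dosing: titration, 18 hrs, 37 C. Detection: CCF4, 2 hrs RT, 405 ex/460 and 530 em.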

Test [15] is described as follows: qHTS assay for small molecule agonists of retinoid X receptor alpha signaling (AID 588544). The following applies: HEK293T RXRa-UAS-bla, beta-lactamase reporter, 18 h; 530 nm emission.
Test [16] in a line: qHTS assay for small molecule activators of the nuclear factor-kappa B (NF-kB) signaling pathway (AID 651749; active means well fitted activation curve with a large enough effect in the signal ratio; the % refers to the signal ratio; further: series mostly up to about 77 µM; % of control where 0% means no effect). As to conditions: NF-kB-bla ME-180 cells, beta-lactamase FRET ratio, 16 h; activation: stronger effect = higher value. In a few lines: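 Screening used 2,000 ME-180 reporter cells per well exposed to pinned compound (23 nL) or DMSO; after 16 hr at 37C, beta-lactamase expression under NF-kB control was assessed through FRET.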

Test [17] is described as follows: qHTS assay for small molecule activators of the human pregnane X receptor (PXR) signaling pathway (AID 720659; call rule not given here; further: 0% is about no effect).
Test [18] deals with Peroxisome proliferator-activated receptor delta (Homo sapiens) (UniProt Q03181). Briefly: qHTS assay for small molecule antagonists of peroxisome proliferator-activated receptor delta signaling (AID 588535).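 On max response: cells co-treated with a PPAR-delta agonist as stimulator during compound exposure.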 Summed up: as §1
Sequence of Peroxisome proliferator-activated receptor delta (Homo sapiens) (Q03181 whole entry, looked up): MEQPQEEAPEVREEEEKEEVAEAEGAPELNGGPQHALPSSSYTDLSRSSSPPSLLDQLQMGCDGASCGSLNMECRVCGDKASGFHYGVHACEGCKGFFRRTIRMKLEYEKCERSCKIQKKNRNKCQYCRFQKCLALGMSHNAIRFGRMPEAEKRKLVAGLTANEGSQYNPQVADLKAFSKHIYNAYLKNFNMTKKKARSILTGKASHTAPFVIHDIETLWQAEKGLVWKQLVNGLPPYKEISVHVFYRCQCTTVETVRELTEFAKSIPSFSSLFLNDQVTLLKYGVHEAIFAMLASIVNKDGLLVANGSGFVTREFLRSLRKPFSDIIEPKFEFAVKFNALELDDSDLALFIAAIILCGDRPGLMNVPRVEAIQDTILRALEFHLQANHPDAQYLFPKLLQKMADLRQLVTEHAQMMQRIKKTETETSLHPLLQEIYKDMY
The nature of test [19]: qHTS assay for small molecule agonists of the antioxidant response element (ARE) signaling pathway (AID 651741; active means well fitted activation curve with a large enough effect in the signal ratio; the % refers to the signal ratio; further: % of control where 0% means no effect). In a few lines: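 Compounds in DMSO are pinned onto HepG2 ARE-bla cells (2,000/well) that were preincubated 5 h; plates stay 16 h at 37 C, then beta-lactamase activity is detected with LiveBLAzer B/G substrate by fluorescence.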

Several values for one entry are separate records, joined by “and”; a condition that tells them apart may be missing. Equal entries are not always repeated. Results filed as inconclusive are left out. Activity calls are given as the source filed them. Unless noted, the call rests on the fitted dose curve; in most records, active means well fitted curve in the direction sought with a large enough effect; inconclusive means small, poorly fitted or top-dose-only effect, or another doubt; inactive means no such curve, though single readings can be large; an effect the other way counts as inactive or inconclusive.

Sequence of Glucocorticoid receptor (Homo sapiens) (P04150 whole entry, looked up): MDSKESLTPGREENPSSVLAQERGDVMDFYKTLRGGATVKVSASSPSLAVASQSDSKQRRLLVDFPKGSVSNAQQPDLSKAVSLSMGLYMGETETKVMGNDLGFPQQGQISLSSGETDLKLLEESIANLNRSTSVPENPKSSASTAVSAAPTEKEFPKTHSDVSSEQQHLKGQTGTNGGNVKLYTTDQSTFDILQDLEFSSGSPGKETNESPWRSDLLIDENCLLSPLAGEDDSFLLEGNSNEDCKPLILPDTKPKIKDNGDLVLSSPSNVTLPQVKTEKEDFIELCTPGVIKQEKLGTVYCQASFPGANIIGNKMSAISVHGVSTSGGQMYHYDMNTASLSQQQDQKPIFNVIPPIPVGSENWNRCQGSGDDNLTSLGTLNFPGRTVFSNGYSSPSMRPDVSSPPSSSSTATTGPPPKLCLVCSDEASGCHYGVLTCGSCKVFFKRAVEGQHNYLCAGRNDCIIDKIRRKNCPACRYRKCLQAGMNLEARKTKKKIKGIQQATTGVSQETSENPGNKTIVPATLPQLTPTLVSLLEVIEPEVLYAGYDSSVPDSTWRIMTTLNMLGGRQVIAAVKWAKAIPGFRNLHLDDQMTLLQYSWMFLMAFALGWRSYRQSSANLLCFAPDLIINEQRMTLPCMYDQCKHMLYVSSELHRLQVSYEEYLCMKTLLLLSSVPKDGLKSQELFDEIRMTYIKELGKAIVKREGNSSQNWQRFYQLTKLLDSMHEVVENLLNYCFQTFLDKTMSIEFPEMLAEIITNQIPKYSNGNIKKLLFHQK
Sequence of Cytochrome P450 3A4 (Homo sapiens) (P08684 whole entry, looked up): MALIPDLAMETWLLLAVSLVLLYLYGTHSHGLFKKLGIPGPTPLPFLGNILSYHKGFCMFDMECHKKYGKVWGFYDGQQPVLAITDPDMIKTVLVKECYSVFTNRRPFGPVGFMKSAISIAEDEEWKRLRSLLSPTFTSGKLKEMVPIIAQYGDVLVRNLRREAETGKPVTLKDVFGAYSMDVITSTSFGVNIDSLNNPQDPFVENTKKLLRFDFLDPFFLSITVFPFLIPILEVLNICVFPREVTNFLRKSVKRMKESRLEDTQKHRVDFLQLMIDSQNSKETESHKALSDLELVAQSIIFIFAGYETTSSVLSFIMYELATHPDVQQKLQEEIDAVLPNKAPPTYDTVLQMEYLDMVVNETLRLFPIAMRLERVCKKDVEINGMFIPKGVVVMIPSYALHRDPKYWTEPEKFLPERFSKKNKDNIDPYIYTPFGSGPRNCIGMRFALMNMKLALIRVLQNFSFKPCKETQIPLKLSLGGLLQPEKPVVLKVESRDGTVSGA
Sequence of Bile acid receptor (Homo sapiens) (Q96RI1 whole entry, looked up): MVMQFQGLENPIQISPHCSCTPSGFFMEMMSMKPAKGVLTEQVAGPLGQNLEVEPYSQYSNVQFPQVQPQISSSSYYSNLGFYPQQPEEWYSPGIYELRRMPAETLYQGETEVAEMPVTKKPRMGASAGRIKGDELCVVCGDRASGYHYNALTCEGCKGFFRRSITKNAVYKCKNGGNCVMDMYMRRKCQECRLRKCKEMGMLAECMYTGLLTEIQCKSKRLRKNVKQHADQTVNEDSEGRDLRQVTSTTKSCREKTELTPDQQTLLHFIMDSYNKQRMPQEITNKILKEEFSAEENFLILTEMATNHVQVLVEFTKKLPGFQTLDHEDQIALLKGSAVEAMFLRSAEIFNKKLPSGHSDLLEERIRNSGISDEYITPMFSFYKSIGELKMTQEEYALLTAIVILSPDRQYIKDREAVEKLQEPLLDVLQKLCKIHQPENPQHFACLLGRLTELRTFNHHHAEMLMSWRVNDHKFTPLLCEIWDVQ
Sequence of Ubiquitin carboxyl-terminal hydrolase 1 (Homo sapiens) (O94782 whole entry, looked up): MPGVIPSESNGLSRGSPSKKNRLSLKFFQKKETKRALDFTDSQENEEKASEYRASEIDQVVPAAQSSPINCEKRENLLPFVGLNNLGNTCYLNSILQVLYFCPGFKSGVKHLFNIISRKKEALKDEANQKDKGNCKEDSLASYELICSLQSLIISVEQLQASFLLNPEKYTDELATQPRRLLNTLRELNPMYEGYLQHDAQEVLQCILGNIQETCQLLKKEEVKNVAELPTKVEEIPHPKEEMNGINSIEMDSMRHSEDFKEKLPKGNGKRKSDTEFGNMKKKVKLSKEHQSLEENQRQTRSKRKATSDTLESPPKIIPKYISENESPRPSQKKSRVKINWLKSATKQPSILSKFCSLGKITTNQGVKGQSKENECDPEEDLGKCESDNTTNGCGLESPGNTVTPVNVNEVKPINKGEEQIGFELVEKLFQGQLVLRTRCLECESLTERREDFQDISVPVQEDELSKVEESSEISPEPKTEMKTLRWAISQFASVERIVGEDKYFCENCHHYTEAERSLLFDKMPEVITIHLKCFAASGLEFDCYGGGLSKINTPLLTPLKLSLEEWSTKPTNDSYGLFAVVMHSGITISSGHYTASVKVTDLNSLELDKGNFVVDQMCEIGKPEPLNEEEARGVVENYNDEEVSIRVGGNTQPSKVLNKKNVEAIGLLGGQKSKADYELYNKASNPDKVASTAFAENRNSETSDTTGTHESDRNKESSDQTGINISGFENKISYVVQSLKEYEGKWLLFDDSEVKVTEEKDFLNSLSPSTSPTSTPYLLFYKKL

Turning to `COC(=O)[C@@H]1C[C@H]1[C@@H](NP(=O)(c1ccccc1)c1ccccc1)c1ccccc1`, the compound was classed as inactive in test [1].
For the compound `CC(CO)NC(=O)C1C=C2c3cccc4[nH]cc(c34)C[C@H]2N(C)C1` (some centres not stated), the Potency entry in [2], in test [3] and in test [5] was “inactive” in each case. Also, in test [4], the call was inactive.
On to `OCC(O)Cc1ccc2c(c1)OCO2` (configuration not stated), for which the Potency result in test [6], in test [3] and in test [5] was “inactive” in each case. For the same compound, the outcome in [4] was inactive.
With `COc1c2c(c(CC=C(C)C)c3oc(=O)c(-c4ccc(O)cc4)c(O)c13)OC(C)(C)C=C2`, the Potency entry in [6] and in [3] was “inactive” in each case. Further, in test [4], the compound was called inactive. Also, the Potency in test [5] is 79.4 µM (active).
For `COC(=O)[C@]1(C)C[C@H]1[C@H](NP(=O)(c1ccccc1)c1ccccc1)c1ccccc1`, the compound was called inactive in [1]. Besides, the Potency entry in test [6] is “inactive”.
Turning to `C=C(CC1(C(C)NP(=O)(c2ccccc2)c2ccccc2)CC1)c1ccccc1` (configuration not stated), in test [1], the compound was called inactive. Moreover, the Potency in [2] was 3.98 µM (active). In test [6], the Potency result is “inactive”.
Take `O=CN1CC2CC(C1)c1cccc(=O)n1C2` (configuration not stated): the Potency entry in [2] was “inactive”. The call in test [7] was inactive.
As to `CCCC1COC(Cn2cncn2)(c2ccc(Cl)cc2Cl)O1` (configuration not stated), the activation in [8] is -7.53% (inactive) and -11.8% (inactive); in [11] it was 0.69% (inactive); in test [12] it was 4.96% (inactive) and -1.29% (inactive); in test [16], -0.905% (inactive) and -2.64% (inactive). The Potency entry in test [9], in test [10] and in test [13] was “inactive” each time. Further, the max response is 10.7% in [14] and 1.7% in test [15].
For the compound `C/C=C(\C)C(=O)O[C@H]1C[C@@H](OC(C)=O)[C@@]2(C(=O)OC)CO[C@H]3[C@@H](O)[C@@](C)([C@]45O[C@@]4(C)[C@H]4C[C@@H]5O[C@@H]5OC=C[C@@]54O)[C@H]4[C@]1(CO[C@]4(O)C(=O)OC)[C@@H]32`, the results for the activation in test [8], in [12] and in test [16] were 2.71% (inactive), 4.96% (inactive) and -1.4% (inactive), respectively. Also, the Potency entry in [9] and in test [10] was “inactive” each time. Moreover, in test [15], the max response is -0.369%.
Regarding `COc1ccc2c(c1OC)C(=O)O[C@@H]2C1c2cc3c(cc2CCN1C)OCO3` (some centres not stated), in test [7], the compound was classed as inactive.
Turning to `CNC(=O)Oc1cccc2c1OC(C)(C)C2O` (configuration not stated), the activation in test [8] was 3.8% (inactive); in test [12] it was 12.4% (inactive); in test [16] it was 0.725% (inactive). In addition, the Potency entry in test [9], in test [10] and in test [13] was “inactive” throughout. For the same compound, the max response in test [15] is -10.1%. Besides, the compound was called inactive in test [17].
As for `CC1CCC2C(C)C(=O)OC3OC4(C)CCC1C32OO4` (configuration not stated), in test [7], the call was inactive.
In the case of `COc1ccc2c(c1OC)C(=O)O[C@@H]2[C@H]1c2cc3c(cc2CCN1C)OCO3`, the outcome in [1] was inactive.
For the compound `CCOC1Oc2ccc(OS(C)(=O)=O)cc2C1(C)C` (configuration not stated), the activation in test [8] is -8.07% (inactive). Moreover, the Potency result in test [9] and in [18] was “inactive” throughout. For the same compound, the figures for the max response in test [14] and in test [15] were -8.85% and 7.47%, respectively.
For the compound `COc1cc2c(cc1OC)-c1c(OC)c(OC)c(CO)c3c1C(C2)N(C)CC3` (configuration not stated), the Potency in test [2] is 31.6 µM (active). Also, the Potency entry in test [6] was “inactive”. Besides, in test [7], the compound was classed as inactive.
For `COc1ccc(CC2NCC(O)C2OC(C)=O)cc1` (configuration not stated), the Potency entry in test [2] was “inactive”. In addition, the call in test [7] was inactive.
Turning to `CN1C[C@@H](CO)C=C2c3cccc4[nH]cc(c34)CC21` (some centres not stated), the Potency result in test [6] was “inactive”. Besides, the compound was called inactive in test [7].
As for `CN1Cc2c(ccc3c2OCO3)C2C(O)Cc3cc4c(cc3C21)OCO4` (configuration not stated), in test [2], the Potency is 12.6 µM (active) and 5.01 µM (active). Also, the Potency entry in [6] and in test [3] was “inactive” throughout. Further, the result in test [4] and in test [7] was inactive.
Turning to `CC1=CC(=O)C2=C(C)C[C@H](O)[C@H]3[C@H](C)C(=O)O[C@@H]3C12` (some centres not stated), the Potency result in test [2] was “inactive”. The result in test [7] was inactive.
As to `Cc1cnc(C2=NC(C)(C(C)C)C(=O)N2)c(C(=O)O)c1` (configuration not stated), the activation is -8.96% (inactive) and 2.01% (inactive) in test [8]; 0.844% (inactive) and 5.59% (inactive) in test [12]. Moreover, the Potency entry in [9], in [18] and in test [19] was “inactive” throughout. Besides, the max response in test [14] is -1.47%; in test [15], -18.8% and -4.8%.

(Values after PubChem BioAssay (NCATS).)
